# Measurements taken from PubChem BioAssay.
# Calls of active or inactive are those of the source. Unless noted, the rule behind the calls is not given here.
# Legend:
# [1] = tested on: Wnt5a (protein binding on small-molecule microarray); test: Wnt5a binders on small-molecule microarray, primary screen, biophysical, 635/667 nm fluorescence (AID 1142); settings: 635 nm fluorescence, higher = more signal;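 note: fluorescence read at 667 nm with signal to noise per printed feature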
# [2] = cell viability in Huh7 cells, primary screen, cytotoxicity control for HCV replication inhibitor project, CellTiter-Glo luminescence, basal, 48 h (AID 1143); settings: Huh7 HCV replicon, higher = more signal, called active from +8 up or from −8 down;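 note: Huh7 hepatoma cells carrying a hepatitis C replication reporter with no stimulus; test concentration not given here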
# [3] = P. aeruginosa biofilm formation inhibitors, primary screen, PAO1 strain, BacTiter-Glo luminescence, LB-PBS (AID 1144); settings: 12 h, higher = more signal
# [4] = CREB reporter modulators without forskolin, primary screen, cell-based, PC12, CRE-LacZ reporter, unstimulated (AID 1145); settings: no forskolin, luminescence, 4.5 h, higher = more signal, called active from +8 up or from −8 down
# [5] = CREB reporter modulators under forskolin, primary screen, cell-based, PC12, CRE-LacZ reporter, forskolin-stimulated (AID 1146); settings: luminescence, 4.5 h, higher = more signal, called active from +8 up or from −8 down;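 note: PC12 cells with 6xCRE LacZ reporter stimulated by forskolin 10 µM; beta-galactosidase reporter signal reflecting CREB driven transcription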
# [6] = molecular target: Streptavidin (Streptomyces avidinii) (UniProt P22629); test: streptavidin binders on small-molecule microarray, primary screen, artefact control for SMM compound annotation, biophysical, 635/667 nm fluorescence (AID 1147); settings: streptavidin binding, higher = more signal;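 note: signal reflects streptavidin binding to arrayed compounds as a control protein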
# [7] = small-molecule binders of probe aInhba, primary screen, biochemical, small-molecule microarray, 635/667 nm fluorescence (AID 1148); settings: higher = more signal;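 note: score merges 667nm spot fluorescence with signal-to-noise for antibody binding to printed compounds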
# Torsin-1A (Homo sapiens) [8] = molecular target: Torsin-1A (Homo sapiens) (UniProt O14656); test: torsin A binders from cell lysate, primary screen, small-molecule microarray, wild-type, 635/667 nm (AID 1149); settings: COS7 hTOR1A-WT lysate, 635 nm fluorescence, higher = more signal
# Torsin-1A (Homo sapiens) [9] = molecular target: Torsin-1A (Homo sapiens) (UniProt O14656); test: small-molecule binders of mutant TOR1A in lysate, primary screen, cell lysate, small-molecule microarray, COS7 lysate, 635/667 nm fluorescence (AID 1150); settings: COS7 hTOR1A mutant lysate, 635 nm fluorescence, higher = more signal;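 note: score pools 667 nm emission and signal to noise measuring lysate protein binding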
# [10] = tested on: Sonic hedgehog protein (Shh); test: small-molecule binders of Shh protein, primary screen, biochemical, small-molecule microarray, 635/667 nm fluorescence (AID 1151); settings: small-molecule microarray binding, 635 nm fluorescence; higher = more signal;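 note: Shh protein binding to compounds spotted on small-molecule microarray slides; score combines spot fluorescence intensity with signal-to-noise across triplicate slides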
# Sequence of Torsin-1A (Homo sapiens) (O14656 whole entry, looked up): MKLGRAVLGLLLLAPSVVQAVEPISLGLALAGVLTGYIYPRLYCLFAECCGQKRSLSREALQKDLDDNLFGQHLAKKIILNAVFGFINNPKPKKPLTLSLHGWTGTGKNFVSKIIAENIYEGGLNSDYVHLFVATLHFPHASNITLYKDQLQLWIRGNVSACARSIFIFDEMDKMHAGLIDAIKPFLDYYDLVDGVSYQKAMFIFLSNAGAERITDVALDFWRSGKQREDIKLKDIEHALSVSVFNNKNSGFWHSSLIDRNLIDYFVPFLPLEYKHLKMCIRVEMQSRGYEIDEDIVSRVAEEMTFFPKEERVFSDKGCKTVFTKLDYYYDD
# Sequence of Streptavidin (Streptomyces avidinii) (P22629 whole entry, looked up): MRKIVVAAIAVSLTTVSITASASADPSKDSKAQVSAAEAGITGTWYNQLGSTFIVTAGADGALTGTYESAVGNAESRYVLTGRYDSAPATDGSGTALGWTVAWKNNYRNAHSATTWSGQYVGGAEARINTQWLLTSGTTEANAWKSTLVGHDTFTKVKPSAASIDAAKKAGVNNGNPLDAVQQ
SMILES,composite z-score [1],z-score [2],z-score [3],z-score [4],z-score [5],composite z-score [6],composite z-score [7],composite z-score (Torsin-1A (Homo sapiens) [8]),composite z-score (Torsin-1A (Homo sapiens) [9]),composite z-score [10]
COc1c(C)cc(-c2cc3c(c(-c4ccc(Oc5ccccc5)cc4)n2)[Si](C(C)C)(C(C)C)OC3)cc1C,0.285,-0.0304 (inactive),0.0144 (inactive),0.148 (inactive),0.151 (inactive),-0.246,0.127,-0.238,0.164,0.205
COc1ccc(C(=O)Nc2cccc(CN3C(=O)[C@]4(O[C@H](CC(=O)N5CCC[C@H]5CO)[C@@H]([Si](C)(C)c5ccc(OC)cc5)[C@@H]4C)c4ccccc43)c2)cc1,0.278,-5.56 (inactive),1.16 (inactive),0.105 (inactive),-0.748 (inactive),-0.349,-0.15,0.421,0.812,1.79
O=C1OCCC=C[C@H]2OC34C=CCN(Cc5ccccc5)C(=O)[C@H]3N(CCCO)C(=O)[C@@H]4C12 (stereo not given in full),-0.419,-3.89 (inactive),-2.36 (inactive),-1.31 (inactive),-1.18 (inactive),-0.399,-0.128,-0.8,-0.586,-0.174
CCCN1C(=O)[C@@]2(CCC(=O)OC(C)(C)C)N=C(c3ccc(OCCCO)cc3)O[C@H]2c2ccccc21,0.399,-4.47 (inactive),-1.36 (inactive),1.46 (inactive),-1.6 (inactive),0.0808,0.0319,-0.0821,0.408,1.5
O=C1C2C=CC(C(O)c3ccc(F)cc3)N(Nc3ccccc3)C2C(=O)N1c1ccccc1 (stereo not given),0.137,0.633 (inactive),-0.686 (inactive),-0.522 (inactive),-0.49 (inactive),0.0517,0.212,0.171,-0.27,-0.61
CCCCC=C[C@@H](NC(=O)c1cccs1)c1ccccc1,0.0001,-2.49 (inactive),0.15 (inactive),-0.951 (inactive),-0.548 (inactive),0.801,0.261,0.0798,0.454,-0.216
O=C(O)[C@@]1(Cc2ccccc2)N=C(c2ccc(OCCCO)cc2)O[C@H]1c1ccccc1,-0.243,-0.637 (inactive),-0.622 (inactive),-0.286 (inactive),-0.215 (inactive),-0.28,0.166,-0.184,1.4,0.422
C=C(CCCC)/C(=C/C[C@H](OC(C)=O)c1ccc(CO)o1)c1cnc2ccccc2c1,0.465,0.665 (inactive),-1.22 (inactive),0.0563 (inactive),1.65 (inactive),1.25,0.0278,0.749,1.08,1.89
C=CCNC(=O)[C@H]1[C@@H]2C(=O)O[C@@H](c3ccccc3)[C@@H](c3ccccc3)N2[C@@H](c2ccc(O)cc2)[C@]12C(=O)N(C(=O)OCCOC)c1ccc(C#CCCO)cc12,0.317,-0.185 (inactive),-0.176 (inactive),-0.141 (inactive),0.567 (inactive),-0.0841,-0.0954,0.846,0.432,1.08
COCCOC(=O)N1C(=O)[C@@]2(c3cc(C#CC4=CCCCC4)ccc31)[C@H](C(=O)NC[C@H](O)c1ccccc1)[C@H]1C(=O)O[C@H](c3ccccc3)[C@H](c3ccccc3)N1[C@@H]2c1ccc(O)cc1,0.236,-3.91 (inactive),1.19 (inactive),0.208 (inactive),-1.04 (inactive),1,0.221,0.838,0.652,1.34
CC(c1ccccc1)C(O)C1C=CC2C(=O)NC(=O)C2N1Nc1ccccn1 (stereo not given),0.211,1.25 (inactive),-1.1 (inactive),-0.329 (inactive),-1.03 (inactive),0.0932,0.0906,0.763,0.197,0.341
COc1ccc(CCNC(=O)[C@@H]2c3ccccc3C(=O)N(Cc3ccc(OC(F)(F)F)cc3)[C@H]2c2ccc(CO)cc2)cc1,0.446,-2.71 (inactive),-0.676 (inactive),-0.475 (inactive),-0.206 (inactive),-0.0886,-0.0465,-0.271,0.366,-0.144
C=C(COC)C(=O)CC[C@@H](OC(=O)c1cccnc1)c1ccc(CO)o1,0.345,-0.336 (inactive),-0.0359 (inactive),0.611 (inactive),0.114 (inactive),-0.022,-0.0675,0.247,-0.332,1.6
C[C@]1(C(=O)NCc2ccccc2)c2ccccc2C(=O)N(Cc2cc(F)cc(C(F)(F)F)c2)[C@H]1c1ccc(CO)cc1,-0.0261,-1.8 (inactive),-0.255 (inactive),0.0909 (inactive),-0.323 (inactive),-0.859,0.13,-0.956,-1.47,-0.436
O=C1O[C@@H](c2ccccc2)[C@@H](c2ccccc2)N2[C@@H](c3ccc(O)cc3)[C@]3(C(=O)Nc4ccc(C#CC5=CCCCC5)cc43)[C@@H](C(=O)O)[C@H]12,0.942,-2.52 (inactive),-2.85 (inactive),-0.0515 (inactive),-1.12 (inactive),1.75,0.198,0.198,0.637,0.146
